In PubChem BioAssay AID763 (NMMLSC, 2007) one finds inhibition data, which are given here for 33 molecules.

This test addresses fMet-Leu-Phe receptor (Homo sapiens) (UniProt P21462). In words: human FPR1 ligand displacement single-point test – cell-based, single concentration, selectivity assay for FPRL1 ligand SAR project, SAR follow-up (AID 763). Conditions: FPR1-expressing cells, fluorescent ligand binding inhibition, hits give high values; at 5.4 µM unless noted.

Molecules are shown by their SMILES. A number with no mark means an inactive call. Activity calls are given as the source filed them. The rule behind the calls is not given here.

Sequence of fMet-Leu-Phe receptor (Homo sapiens) (P21462 whole entry, looked up): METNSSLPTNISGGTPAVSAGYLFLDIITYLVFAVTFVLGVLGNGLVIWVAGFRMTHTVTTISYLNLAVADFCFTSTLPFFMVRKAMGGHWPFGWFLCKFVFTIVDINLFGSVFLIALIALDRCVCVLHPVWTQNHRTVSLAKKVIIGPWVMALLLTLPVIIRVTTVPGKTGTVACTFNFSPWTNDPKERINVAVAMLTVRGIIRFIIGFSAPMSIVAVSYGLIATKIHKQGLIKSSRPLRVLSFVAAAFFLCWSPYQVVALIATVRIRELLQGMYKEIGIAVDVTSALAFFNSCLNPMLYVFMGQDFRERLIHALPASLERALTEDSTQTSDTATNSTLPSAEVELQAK

Broadly, the inhibition is the change of the read-out against control, counted positive when it falls. Consider `COc1ccc(-c2cn3cccnc3n2)cc1NC(=O)COc1ccccc1`, for which the inhibition is 5.8% [at 5.9 µM]. On to `COc1ccccc1-c1cc(C(F)(F)F)nc(N2CCN(C)CC2)n1`, for which the inhibition is 5% [at 6.3 µM]. `COc1ccccc1-c1cc(C(F)(F)F)nc(N2CCN(c3ccccc3OC)CC2)n1`: the inhibition was -2.2% [at 5 µM]. As for `Clc1ccc2nc(N3CCN(c4ccccc4)CC3)nc(-c3ccccc3)c2c1`, the inhibition was 1.7% [at 5.5 µM]. For `COc1ccc(-c2cn3cccnc3n2)cc1NC(=O)CSCc1ccccc1` the value was -0.7% [at 5.5 µM]. For `O=C(O)CCC(=O)N1CCN(c2nc(-c3ccccc3Cl)c3cc(Br)ccc3n2)CC1`, the inhibition is 2.5% [at 4.4 µM]. As for `O=C(N1CCN(c2nc(-c3ccccc3)c3cc([N+](=O)[O-])ccc3n2)CC1)C(F)(F)F`, the inhibition is -1.2% [at 5.2 µM]. In the case of `COc1ccc(-c2cn3cccnc3n2)cc1NC(=O)c1ccccc1Br`, the inhibition is 0.1% [at 5.3 µM]. Take `COc1ccc(-c2cn3cccnc3n2)cc1NC(=O)Cc1ccccc1`: the inhibition is -1.4% [at 6.2 µM]. For the molecule `FC(F)(F)c1cc(-c2cccs2)nc(N2CCN(C(c3ccccc3)c3ccccc3)CC2)n1`, the inhibition was -2.4% [at 4.6 µM]. The result for `COc1ccccc1-c1cc(C(F)(F)F)nc(N2CCN(c3ccccc3)CC2)n1` reads -10.8%; that for `Cc1ccccc1C(=O)N1CCN(c2nc(-c3ccccc3)c3cc(Cl)ccc3n2)CC1`, -3.4% [at 5 µM]; that for `COc1cccc(-c2cc(C(F)(F)F)nc(N3CCN(c4ccccc4)CC3)n2)c1`, -7.4%. As for `COc1ccc(-c2cn3cccnc3n2)cc1NC(=O)c1cccc(F)c1`, the inhibition is -0.9% [at 6.1 µM]. For the molecule `O=C(O)/C=C/C(=O)N1CCN(c2nc(-c3ccccc3)c3ccccc3n2)CC1`, the inhibition was 2.4% [at 5.7 µM]. With `COc1ccc(-c2cn3cccnc3n2)cc1NC(=O)C(C)(C)C`, the inhibition is 1.9% [at 6.9 µM].

Consider `COc1ccc(-c2cn3cccnc3n2)cc1NC(=O)C(C)Oc1ccccc1` (stereo not drawn), for which the inhibition was 3.7% [at 5.7 µM]. The result for `COc1ccc(-c2cn3cccnc3n2)cc1NC(=O)c1ccc(Br)o1` reads 0.9%; that for `COc1ccc(-c2cn3cccnc3n2)cc1NC(=O)CCCc1ccccc1`, -0.5% [at 5.8 µM]. The result for `Cc1c(-c2cccc(NC(=O)C(C)(C)C)c2)nc2ncccn12` reads 4.9% [at 7.2 µM]; that for `COc1ccc(C2CC(=O)c3cnc(N4CCN(Cc5ccc6c(c5)OCO6)CC4)nc3C2)cc1OC` (stereo not drawn), -0.9% [at 4.4 µM]; that for `COc1ccccc1-c1cc(C(F)(F)F)nc(N2CCN(C(c3ccccc3)c3ccccc3)CC2)n1`, 6.5% [at 4.4 µM].

Turning to `Clc1ccccc1N1CCN(c2nc(-c3ccccc3)c3cc(Br)ccc3n2)CC1`, the inhibition is 2.1% [at 4.6 µM]. As to `COc1ccccc1-c1cc(C(F)(F)F)nc(N2CCN(c3ccc(F)cc3)CC2)n1`, the inhibition was -2.5% [at 5.1 µM]. As for `Clc1ccccc1-c1nc(N2CCN(c3ccccc3)CC2)nc2ccc(Br)cc12`, the inhibition is 1.5% [at 4.6 µM]. For `COc1ccc(-c2nc(N3CCN(C)CC3)[nH]c(=O)c2C#N)cc1` the value was -1.7% [at 6.8 µM]; for `COc1ccc(C(=O)Nc2cc(-c3cn4cccnc4n3)ccc2OC)cc1`, 3.4% [at 5.9 µM]. In the case of `Cc1ccc(-c2cn3cccnc3n2)cc1NC(=O)C(C)C`, the inhibition is 3.7% [at 7.6 µM]. As to `COc1ccc(-c2cc(C(F)(F)F)nc(N3CCN(c4ccccc4)CC3)n2)cc1OC`, the inhibition was 54.8% [at 5 µM] (active). Consider `CC(C)(C)OC(=O)N1CCN(c2nc(-c3ccccc3)c3cc([N+](=O)[O-])ccc3n2)CC1`, for which the inhibition was -8.4% [at 5.1 µM]. As to `COc1ccc(CC(=O)Nc2cc(-c3cn4cccnc4n3)ccc2OC)cc1`, the inhibition was -1.7% [at 5.7 µM].

In the case of `O=C(c1ccccc1)N1CCN(c2nc(-c3ccccc3)c3ccccc3n2)CC1`, the inhibition is 1.8% [at 5.6 µM]. For the molecule `COc1ccc(-c2cc(C#N)nc(N3CCN(c4ccccc4)CC3)n2)cc1`, the inhibition is 2.6% [at 6 µM].
